Source: PubChem BioAssay (Tox21)
Activity calls are given as the source filed them. Calls come from the whole dose curve; as a rule, active = well fitted activation curve with a large enough effect in the repeat runs; inconclusive = weak or mixed curves; inactive = flat fitted curve, though single readings scatter.

Target: KiSS-1 receptor (Homo sapiens) (UniProt Q969F8)
Test: Human kisspeptin (KISS1R) small molecule agonists, calcium flux assay in KISS1R-HEK293 cells (AID 1920064)
Conditions: KISS1R-HEK293, calcium flux fluorescence, agonist; series mostly up to 76.8 µM; activation: at the top concentration
Outline: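 Kinetic calcium assay, 1 s sampling over 3 min at Ex/Em 480/540, in HEK293 cells engineered with human KISS1R; compounds delivered in DMSO after 1 h dye loading.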
% is set by controls: 0 for no effect and ±100 for the full control effect.

KiSS-1 receptor (Homo sapiens), sequence (Q969F8 whole entry, looked up): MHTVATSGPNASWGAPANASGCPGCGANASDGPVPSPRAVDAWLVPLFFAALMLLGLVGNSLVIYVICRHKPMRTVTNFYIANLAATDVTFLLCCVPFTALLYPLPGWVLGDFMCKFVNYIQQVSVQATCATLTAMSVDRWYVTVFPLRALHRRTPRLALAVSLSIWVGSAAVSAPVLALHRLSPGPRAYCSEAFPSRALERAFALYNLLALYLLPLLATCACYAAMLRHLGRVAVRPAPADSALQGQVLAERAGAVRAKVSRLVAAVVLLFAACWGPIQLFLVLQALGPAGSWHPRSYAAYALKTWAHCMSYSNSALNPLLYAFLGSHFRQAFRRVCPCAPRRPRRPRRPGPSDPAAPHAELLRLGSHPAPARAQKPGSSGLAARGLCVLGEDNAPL

| SMILES | activation | Potency |
| --- | --- | --- |
| Nc1cccc2c(N)cccc12 | 7.63% (inactive) | – |
| O=C(OC[C@H]1O[C@@H](OC(=O)c2cc(O)c(O)c(OC(=O)c3cc(O)c(O)c(O)c3)c2)[C@H](OC(=O)c2cc(O)c(O)c(OC(=O)c3cc(O)c(O)c(O)c3)c2)[C@@H](OC(=O)c2cc(O)c(O)c(OC(=O)c3cc(O)c(O)c(O)c3)c2)[C@@H]1OC(=O)c1cc(O)c(O)c(OC(=O)c2cc(O)c(O)c(O)c2)c1)c1cc(O)c(O)c(OC(=O)c2cc(O)c(O)c(O)c2)c1 | -0.551% [at 15.8 µM] (inactive) | – |
| COC(=O)CC(C)CCC=C(C)C (stereo not given) | -0.3% (inactive) | – |
| CC(C)n1nc(-c2cc3cc(O)ccc3[nH]2)c2c(N)ncnc21 | 4.71% [at 35.3 µM] (inactive) | – |
| CNCc1ccc(NC(=O)c2c[nH]c3c2C(=O)CCC3)cc1 | 1.77% (inactive) | – |
| CCOC(=O)COc1ccc2c(C)c(CCN(CC)CC)c(=O)oc2c1Cl | -0.81% [at 35.3 µM] (inactive) | – |
| Cc1cccc(C)c1NC(=O)CN1CCN(CCCC(c2ccc(F)cc2)c2ccc(F)cc2)CC1 | -0.0445% [at 35.3 µM] (inactive) | – |
| O=C(Nc1cccc([N+](=O)[O-])c1)c1cc2ccccc2cc1O | 1.54% (inactive) | – |
| COc1ccccc1N1CCN(CC(O)COc2cccc3ccccc23)CC1 (stereo not given) | 6.49% [at 35.3 µM] (inactive) | – |
| CC(CN)CC(C)(C)CCN (stereo not given) | 0.418% [at 200 µM] (inactive) | – |
| Cc1cc(NC(=O)C(=O)O)cc(C)c1Oc1ccc(O)c2c1CCC2 | -0.12% (inactive) | – |
| OCCCS | 0.655% (inactive) | – |
| Cc1cc(=O)oc2cc(N(C)C)ccc12 | -0.302% (inactive) | – |
| CCCCCOc1ccccc1/C(=C\SC)n1ccnc1 | 4.64% [at 35.3 µM] (inactive) | – |
| CC[C@H]1CC[C@H](NCc2cc3c(cc2OC)[C@H]2C[C@H]2C(=O)N3C)[C@H](c2ccccc2)N1 | 1.92% (inactive) | – |
| C=CC(=O)OCC1CC2CC1C1CCC(COC(=O)C=C)C21 (stereo not given) | -1.66% (inactive) | – |
| CCc1c(C(=O)NN2CCCCC2)nn(-c2ccc(Cl)cc2Cl)c1-c1ccc(Br)cc1 | 0.0338% (inactive) | – |
| COC(=O)c1nc(Cl)c(Cl)nc1N | -0.11% [at 35.3 µM] (inactive) | – |
| c1cc(OCC2CO2)cc(OCC2CO2)c1 (stereo not given) | 0.833% (inactive) | – |
| C=CC(=O)OCCCCCCOC(=O)C=C | – | inactive |

| SMILES | activation | Potency |
| --- | --- | --- |
| CCCCNCCCC | 2.41% (inactive) | – |
| O=C(c1ccc(F)cc1)C1CCN(CCn2c(=S)[nH]c3ccccc3c2=O)CC1 | 0.213% [at 35.3 µM] (inactive) | – |
| Clc1ccc(Cn2c(CN3CCCC3)nc3ccccc32)cc1 | 0.588% [at 35.3 µM] (inactive) | – |
| CCC(C)(C)c1ccc(CC(C)CN2C[C@@H](C)O[C@@H](C)C2)cc1 (stereo not given in full) | 1.92% [at 35.3 µM] (inactive) | – |
| CCCCCCCCCCCCCCCCCCCl | 6.45% [at 6.97 µM] (inactive) | – |
| Cc1cc(Nc2ccc(O)cc2)ccc1N | -3.74% (inactive) | – |
| c1cc(CN2CCCCC2)cc(OCCCNc2nc3ccccc3s2)c1 | 4.43% [at 35.3 µM] (inactive) | – |
| COC(=O)C1=C(C)NC(C)=C(C(=O)O[C@@H]2CCCN(Cc3ccccc3)C2)[C@@H]1c1cccc([N+](=O)[O-])c1 | -0.47% [at 35.3 µM] (inactive) | – |
| O=[N+]([O-])c1ccc(O/N=C/c2cc(Br)c(O)c(Br)c2)c([N+](=O)[O-])c1 | 3.01% (inactive) | – |
| CCCCCCC(C)OC(=O)COc1nc(F)c(Cl)c(N)c1Cl (stereo not given) | -1.08% (inactive) | – |
| CC(O)C#CC(C)O (stereo not given) | -0.871% (inactive) | – |
| COC(=O)C1=C(C)NC(COC(N)=O)=C(C(=O)OC(C)C)C1c1cccc(Cl)c1Cl (stereo not given) | 6.35% [at 35.3 µM] (inactive) | – |
| c1ccc(Cc2ccccc2)cc1 | -0.49% (inactive) | – |
| O=C(Nc1ccc(Cl)cc1)Nc1ccc(Cl)c(C(F)(F)F)c1 | 3.72% [at 35.3 µM] (inactive) | – |
| S=c1[nH]c2ccccc2s1 | 9.02% (inactive) | – |
| Oc1c(I)cc(Cl)c2cccnc12 | – | inactive |
| CCN(CC)CCNc1ccc(CO)c2sc3ccccc3c(=O)c12 | -0.606% [at 35.3 µM] (inactive) | – |
| CCOc1ccc(N=Nc2ccc(/C=C/c3ccc(N=Nc4ccc(OCC)cc4)cc3S(=O)(=O)O)c(S(=O)(=O)O)c2)cc1 | -7.76% (inactive) | – |
| CN(C)CCCN1c2ccccc2Sc2ccc(C(F)(F)F)cc21 | 1.28% [at 35.3 µM] (inactive) | – |
| CCCCCC[C@@H](O)C/C=C\CCCCCCCC(=O)O | -0.308% (inactive) | – |
